Bioassay records (PubChem)
Compounds with a hit are over-represented: about 7.3% of the library has one in this group of screens.
SMN2 splice up – qHTS Assay for Enhancers of SMN2 Splice Variant Expression. HEK293 SMN2-luciferase splicing reporter, luminescence, 30-36 h. Potency, µM (top dose mostly 46.1 µM), for the others: at the top dose activity change, positive = activation, actives largely listed as activators. 210,000 tested, 2.8% active; note: % of control where 0% means no effect; nearly all actives have a fitted effect of over 55% in size
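HEK293 cells carry an SMN2 […]–luciferase reporter in which exon 7 inclusion puts luciferase in frame. Cells were plated 10-12 h before compound addition, then incubated 30-36 h at 37C. ONE-Glo luminescence was read; sodium butyrate at 4.5 mM final served as control.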
NPC1 promoter act – qHTS Assay for NPC1 Promoter Activators; Potency, µM (titrated, usually from 9.22 µM), for the others: at the top dose activation, most hits filed as activators; AID 485313, 2010; 320,000 tested, 2.4% active; Huh7 NPC1 promoter luciferase reporter, 24 h; note: % of control where 0% means no effect; nearly all actives have a fitted effect of over 60% in size
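Quantitative HTS used a cell-based reporter: Huh7 cells stably bearing the NPC1 promoter upstream of luciferase were treated with compounds for 24 h, and promoter activation was read as luminescence.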
KinaseGlo FLuc – Counterscreen for Luciferase (Kinase-Glo TM) Inhibition | Luciferin 4-monooxygenase (Photuris pensylvanica), Q27757 | Kinase-Glo luciferase, ATP luminescence, 8 min | Potency, µM (series often up to 38.3 µM), for inactives: at the top dose activity change, negative = inhibition, most hits filed as inhibitors | 200,000 tested, 0.28% active | AID 1379, 2008; note: % is set by controls: 0 for no effect and ±100 for the full control effect; nearly all actives have a fitted effect of over 60% in size
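Inhibition of Kinase-Glo luciferase light generation was assessed at 10 uM ATP in pH 7.2 imidazole buffer, with luminescence measured after eight minutes at ambient temperature.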
FLuc counter – qHTS profiling assay for firefly luciferase inhibitor/activator using purifed enzyme and Km concentrations of substrates (counterscreen for miR-21 project). Luciferin 4-monooxygenase (Photinus pyralis), P08659. purified FLuc, Km substrates, luminescence inhibition. Potency, µM (doses to about 57.5 µM), without a hit: at the highest dose activity change, negative = inhibition, most hits filed as inhibitors. 360,000 tested, 6.9% active. AID 588342, 2011;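 note: plate controls were vehicle for no effect and reference inhibitor for full effect; nearly all actives have a fitted effect of over 55% in size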
Target sequence (P08659 whole entry, looked up): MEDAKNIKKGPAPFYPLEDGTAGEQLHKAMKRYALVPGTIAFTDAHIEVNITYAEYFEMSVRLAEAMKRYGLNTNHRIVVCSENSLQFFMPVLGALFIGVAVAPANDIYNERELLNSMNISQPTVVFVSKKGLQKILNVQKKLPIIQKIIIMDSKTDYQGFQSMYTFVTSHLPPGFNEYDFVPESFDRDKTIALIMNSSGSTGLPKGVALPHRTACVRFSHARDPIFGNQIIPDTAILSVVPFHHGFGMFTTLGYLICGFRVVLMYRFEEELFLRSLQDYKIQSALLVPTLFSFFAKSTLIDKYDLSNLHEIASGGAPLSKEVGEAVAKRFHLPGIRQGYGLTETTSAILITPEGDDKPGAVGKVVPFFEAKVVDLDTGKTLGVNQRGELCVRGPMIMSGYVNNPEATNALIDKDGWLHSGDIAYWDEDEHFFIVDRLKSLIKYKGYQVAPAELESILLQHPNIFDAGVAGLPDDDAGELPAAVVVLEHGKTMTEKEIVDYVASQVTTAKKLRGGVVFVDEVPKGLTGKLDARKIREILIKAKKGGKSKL
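Purified P. pyralis luciferase, 10 nM final, with Km-level 10 uM D-luciferin and 10 uM ATP in 50 mM Tris acetate pH 7.5, 10 mM Mg acetate, 0.01% Tween-20, 0.05% BSA; 6-point qHTS titration about 60 µM downward; luminescence read.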
ELG1 genotoxic – qHTS screen for small molecules that induce genotoxicity in human embryonic kidney (HEK293T) cells expressing luciferase-tagged ELG1. HEK293T ELG1-luciferase reporter, luminescence, 16 h. Potency, µM (top dose mostly 46 µM), for inactives: at the highest dose activity change, positive = activation, most hits filed as activators. 330,000 tested, 1.3% active. AID 504466, 2011; note: % of control where 0% means no effect; nearly all actives have a fitted effect of over 60% in size
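Genotoxicity was scored as increased ELG1-luciferase reporter signal, measured by ONE-Glo luminescence (30 min, room temperature). Compound or vehicle exposure of the HEK293T reporter cells lasted 16 hr at 37°C.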
Rab9 promoter act – qHTS Assay for Rab9 Promoter Activators. 320,000 tested, 2.8% active. Potency, µM (titrated, usually from 9.22 µM), for inactives: top-dose activation, negative = inhibition, hits mostly activators. AID 485297, 2010. Huh7 Rab9 promoter-luciferase reporter, luminescence, 24 h; note: % of control where 0% means no effect; nearly all actives have a fitted effect of over 60% in size
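Promoter activation is measured as luciferase luminescence in Huh7 cells stably transfected with a Rab9 promoter–luciferase construct, following 24 h compound exposure at 37 °C and 10 min reagent incubation at ambient temperature.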
The depositor's hits bear a star; [ ] = dose if it differs, or a comment. Calls come from the whole dose curve; as a rule, active = well fitted curve in the direction sought with a large enough effect; inconclusive = small, poorly fitted or top-dose-only effect, or another doubt; inactive = no such curve, though single readings can be large; an effect the other way counts as inactive or inconclusive. Potency is the fitted concentration of half-maximal effect.

O=C1/C(=C\c2ccc([N+](=O)[O-])cc2)N2CCC1CC2 was read as SMN2 splice up -16.6%, NPC1 promoter act -3.3%, KinaseGlo FLuc -1.9%, FLuc counter 2.3%, ELG1 genotoxic -0.5% and Rab9 promoter act 2.2%.
`Cn1c(=O)cc(SCC(=O)N2CCC3(CC2)OCCO3)c2ccc(Cl)cc21` gave SMN2 splice up 20µM*, NPC1 promoter act -1.3%, KinaseGlo FLuc -2.6%, FLuc counter 1.0%, ELG1 genotoxic 14.2% and Rab9 promoter act -2.4%.
For CC(=O)C(Sc1ncnc2c1nnn2-c1ccc(F)cc1)C(=O)N(C)C (centres undefined) the results were SMN2 splice up inconclusive, NPC1 promoter act -2.8%, KinaseGlo FLuc -1.7%, FLuc counter inconclusive, ELG1 genotoxic 5.5% and Rab9 promoter act 28.2%.
Screening CCCCCCOc1ccc(CN2CCN(CC)CC2)cc1 returned SMN2 splice up -28.8%, NPC1 promoter act 3.98µM*, KinaseGlo FLuc 0.3%, FLuc counter 9.53µM*, ELG1 genotoxic 3.66µM* and Rab9 promoter act 2.82µM*.
CN(C)CCCc1c[nH]c2ccccc12 was read as SMN2 splice up -17.1%[9.22 µM] and KinaseGlo FLuc -6.7%[7.66 µM].
Screening CC12CC[C@H]3[C@@H](CCC4(O)C[C@H](O)CCC34/C=N/NC(=O)c3ccc(O)cc3)C1(O)CCC2C1=CC(=O)OC1 (some centres undefined) returned NPC1 promoter act -1.7%, FLuc counter 19µM*, ELG1 genotoxic -2.3% and Rab9 promoter act -4.1%.
For CCC1=C(C[C@H]2NCCc3cc(OC)c(OC)cc32)C[C@H]2c3ccccc3CCN2C1 the results were SMN2 splice up -4.4%[9.22 µM] and KinaseGlo FLuc -2.0%[7.66 µM].
Screening CC1CCN(CC(=O)c2ccc3c(c2)OCCO3)CC1 returned SMN2 splice up 12.6µM*, NPC1 promoter act inconclusive, KinaseGlo FLuc -0.7%, FLuc counter 10.7µM*, ELG1 genotoxic inconclusive and Rab9 promoter act inconclusive.
For Cc1oc(/N=C/c2ccc3c(c2)OCO3)c(C#N)c1C the results were SMN2 splice up -0.3%, NPC1 promoter act -3.0%, KinaseGlo FLuc -16.4%, FLuc counter 1.69µM*, ELG1 genotoxic inconclusive and Rab9 promoter act 12.7%.
`O=c1[nH]c(=O)n(-c2cccc(F)c2)c(O)c1/C=C1\C=Nc2ccccc21` gave NPC1 promoter act 5.8%, FLuc counter -6.8%, ELG1 genotoxic 3.9% and Rab9 promoter act 7.2%.
Screening CN(C)c1ccc(/C=C2/C(=N\O)C3CCN2CC3)cc1 returned NPC1 promoter act inconclusive, FLuc counter 19µM*, ELG1 genotoxic inconclusive and Rab9 promoter act 2.82µM*.
For CCC(Cl)[N+](=O)[O-] (centres undefined) the results were SMN2 splice up 6.1%.
`CC12CC[C@H]3[C@@H](CCC4(O)C[C@H](O)CCC34/C=N/NC(=O)c3ccccc3O)C1(O)CCC2C1=CC(=O)OC1` (some centres undefined) gave NPC1 promoter act 7.1%, FLuc counter 26.9µM*, ELG1 genotoxic -13.1% and Rab9 promoter act -7.7%.
`C[C@@]12CC[C@H]3[C@@H](CC[C@H]4C[C@@H](O)CC[C@]43C)[C@H]1CC[C@@H]2C(=O)C[C@H](O)C(F)(F)F` gave SMN2 splice up -9.0%[9.22 µM] and KinaseGlo FLuc -5.4%[7.66 µM].
Screening Cc1cccc(OCCn2c(=O)oc3ccc(C)cc32)c1 returned NPC1 promoter act 18.2%, KinaseGlo FLuc -18.1%, FLuc counter 19µM*, ELG1 genotoxic inconclusive and Rab9 promoter act inconclusive.
CC1CN(CC(=O)c2ccccc2Cl)CC(C)O1 (centres undefined) was read as NPC1 promoter act -0.7%, FLuc counter -16.6%, ELG1 genotoxic 1.0% and Rab9 promoter act -3.5%[1.84 µM].
